Screens from PubChem BioAssay.
An excerpt weighted towards active compounds, which were near 12% of everything screened.
Sfp inh: qHTS Assay for Inhibitors of Bacillus subtilis Sfp phosphopantetheinyl transferase (PPTase) | 4'-phosphopantetheinyl transferase ffp (Bacillus subtilis), Q9F4F7 | Biochemical Sfp PPTase activity, qHTS | Potency, µM, usual class: inhibitors | 310,000 compounds, 3.5% hits | AID 1490, 2009;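 also: the enzyme is Sfp with the accession as filed and its product quenches rhodamine fluorescence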
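Sfp 15 nM + cpd, 15 min RT; start w/ rhodamine-CoA 5 uM, BHQ-2-YbbR 12.5 uM (final); 50 mM Hepes pH 7.6, 10 mM MgCl2, 0.01% NP-40, 0.01% BSA; read 525/598 nm at 0 and 30 min.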
L3MBTL1 block: qHTS Assay for the Inhibitors of L3MBTL1; 230,000 compounds, 0.66% hits; AlphaScreen L3MBTL1–H3K9me1 peptide binding; Lethal(3)malignant brain tumor-like protein 1 (Homo sapiens), Q9Y468; Potency, µM (titrated, usually from 57.1 µM), hits mostly inhibitors; also: nearly all actives have a fitted effect of over 60% in size
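L3MBTL1 (50 nM) pre-complexed 30 min with biotinylated H3(1-15)K9me1 peptide (75 nM), then compounds added for 30 min at room temperature; AlphaScreen streptavidin donor/nickel chelate acceptor beads (10 ug/mL final) read after 30 min dark incubation.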
JMJD2A Tudor inh: qHTS Assay for Inhibitors of JMJD2A-Tudor Domain; Potency, µM (doses to about 114 µM), hits mostly inhibitors; AlphaScreen JMJD2A-Tudor / H3K4me3 peptide binding; AID 504339, 2011; Lysine-specific demethylase 4A (Homo sapiens), O75164; 390,000 compounds, 4.4% hits; also: nearly all actives have a fitted effect of over 50% in size
HP1b chromo inh: HTS for Inhibitors of HP1-beta Chromodomain Interactions with Methylated Histone Tails. Chromobox protein homolog 1 (Homo sapiens), P83916. AID 540317, 2011. AlphaScreen HP1-beta / biotin-H3K9me3 peptide binding. Potency, µM (top dose mostly 114 µM), actives largely listed as inhibitors. 390,000 compounds, 0.56% hits; also: nearly all actives have a fitted effect of over 70% in size
Target sequence (P83916 whole entry, looked up): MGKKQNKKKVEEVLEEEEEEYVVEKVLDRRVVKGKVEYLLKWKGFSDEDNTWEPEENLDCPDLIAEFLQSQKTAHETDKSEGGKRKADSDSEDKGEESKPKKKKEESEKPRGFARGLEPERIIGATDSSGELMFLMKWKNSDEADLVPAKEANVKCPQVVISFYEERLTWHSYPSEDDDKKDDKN
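AlphaScreen: HP1-beta (50 nM) preformed 30 min with biotin-H3(1-18)K9me3 peptide (50 nM) in PBS pH 7.4, 0.01% Tween-20. Compound added for 30 min at RT, then streptavidin donor/nickel chelate acceptor beads (10 ug/mL) for 30 min.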
G9a inh: qHTS Assay for Inhibitors of Histone Lysine Methyltransferase G9a. Histone-lysine N-methyltransferase EHMT2 (Homo sapiens), Q96KQ7. 350,000 compounds, 8.8% hits. Potency, µM (series often up to 102 µM), hits mostly inhibitors. G9a H3K9 monomethylation, AlphaScreen, 2 h; also: nearly all actives have a fitted effect of over 75% in size
Target sequence (Q96KQ7 913-1193 limits assumed): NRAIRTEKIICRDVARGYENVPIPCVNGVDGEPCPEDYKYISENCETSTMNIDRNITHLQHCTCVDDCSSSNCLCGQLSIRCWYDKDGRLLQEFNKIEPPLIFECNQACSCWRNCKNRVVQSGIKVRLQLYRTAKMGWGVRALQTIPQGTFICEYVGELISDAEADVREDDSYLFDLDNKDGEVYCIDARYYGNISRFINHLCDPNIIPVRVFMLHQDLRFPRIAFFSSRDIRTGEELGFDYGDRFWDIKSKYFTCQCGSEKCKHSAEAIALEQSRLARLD
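Enzyme 20 nM + cpd, 15 min RT; add b-H3K9 pep 500 nM / SAM 20 uM; 2 h RT; anti-H3K9me1 Ab 0.5 ug/mL + SA donor / anti-rabbit acceptor beads 20 ug/mL each, 10 min; AlphaScreen read.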
BAZ2B block: qHTS Assay for Inhibitors of BAZ2B; Bromodomain adjacent to zinc finger domain protein 2B (Homo sapiens), Q9UIF8; 360,000 compounds, 4.4% hits; AlphaScreen BAZ2B-H3K14Ac peptide displacement; Potency, µM (doses to about 114 µM), usual class: inhibitors; also: nearly all actives have a fitted effect of over 60% in size
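In this displacement format the biotinylated H3(5-23) peptide acetylated at Lys14 serves as ligand at 50 nM, with BAZ2B at 50 nM in PBS pH 7.4 containing 0.01% Tween-20. Donor and acceptor beads are 10 ug/mL final.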
Numbers stand for hits; n = inactive; u = inconclusive; x = no result given; [ ] = remark or other dose. Calls follow the shape of the dose curve; as a rule, active = well fitted curve in the direction sought with a large enough effect; inconclusive = small, poorly fitted or top-dose-only effect, or another doubt; inactive = no such curve, though single readings can be large; an effect the other way counts as inactive or inconclusive.

SMILES	Sfp inh	L3MBTL1 block	JMJD2A Tudor inh	HP1b chromo inh	G9a inh	BAZ2B block
O=C(NCc1ccc2c(c1)OCO2)c1cccc(C(=O)NCc2ccc3c(c2)OCO3)c1	n	n	n	n	n	x
Cc1nc(NC(=O)/C=C/c2ccco2)sc1C	71µM	u	n	n	u	u
Cc1nn(C)c(C(=O)Nc2ccc(Cl)c([N+](=O)[O-])c2)c1Cl	n	n	n	n	16µM	n
COc1ccc(-c2n[nH]c(=S)nc2-c2ccc(OC)cc2)cc1	n	x	n	n	u	u
COc1cc(C(=S)N2CCCC2)cc(Cl)c1OCC(=O)Nc1ccc(C)cc1C	u	n	u	u	7.9µM	u
CCOc1ccc2nc(NC(=O)CN3CCN(C)CC3)sc2c1	n	n	n	n	35µM	u
OC[C@@H]1O[C@H](OC2[C@@H](O)[C@@H](O)C(O)O[C@@H]2CO)[C@H](O)[C@@H](O)[C@@H]1OC1O[C@H](CO)[C@@H](O)[C@H](O)[C@@H]1O (stereo partly drawn)	n	x	x	x	x	x
S=c1[nH]c(-c2ccccc2)cn1/N=C/c1cccnc1	45µM	x	0.79µM	n	2.5µM	n
O=C1CC(C(F)(F)F)=NN1	n	n	n	n	n	n
CCCn1c(=O)c(C(=O)NNC(=O)c2ccccc2Cl)c(O)c2ccccc21	n	x	n	n	n	n
Cc1cc(C)cc(NC(=O)C2CCCN(c3nnc(-n4c(C)ccc4C)s3)C2)c1 (stereo not drawn)	x	x	n	n	n	n
COc1ccccc1COn1c(=O)c(-c2ccco2)[n+]([O-])c2ccccc21	50µM	n	n	n	x	n
O=C1C(=O)N(CCCN2CCOCC2)C(c2ccc(Cl)cc2)/C1=C(\O)c1ccc2c(c1)OCCO2 (stereo not drawn)	n	x	32µM	n	40µM	n
Cn1cccc1/C=N/n1cnnc1	n	x	n	n	u	79µM
O=C(CSc1nnc(-c2ccccn2)n1Cc1ccco1)c1ccc(-c2ccccc2)cc1	n	n	n	n	45µM	n
O=C(CCc1cn(Cc2ccccc2Cl)c2ccccc12)NC1CCCCC1	x	x	n	n	n	n
C=CCOc1ccc(CN(C)CC(O)COc2cccc3ccccc23)cc1 (stereo not drawn)	n	x	0.708µM	35.5µM	39.8µM	50.1µM
Cc1nnc(SCC2=C(C(=O)O)N3C(=O)C(NC(=O)COc4ccc(F)cc4)C3SC2)s1 (stereo not drawn)	x	u	n	n	u	u
COc1ccc(C2=CC(c3ccc(F)cc3)n3nnnc3N2)cc1 (stereo not drawn)	n	n	n	n	n	n
CCC(=O)Nc1ccc(C(=O)NNC(=O)C2CCCCC2)cc1	n	x	n	n	45µM	n
Cc1nnc(SCC2=C(C(=O)O)N3C(=O)C(NC(=O)Cn4nc(C(F)F)cc4C)C3SC2)s1 (stereo not drawn)	79µM	u	25µM	n	14µM	50µM
O=C(O)CCC(=O)NNc1nc2ccccc2nc1-c1ccccc1	56µM	n	n	n	x	n
CCn1c2ccccc2c2nc3ccccc3nc21	n	n	n	n	n	n
CCCCn1c(SCC(=O)c2ccc(OC)c(OC)c2)nc2cc(S(N)(=O)=O)ccc21	n	x	n	n	50µM	n
COCC(C)NCc1cccc2ccccc12 (stereo not drawn)	n	n	31.6µM	n	31.6µM	n
SMILES	Sfp inh	L3MBTL1 block	JMJD2A Tudor inh	HP1b chromo inh	G9a inh	BAZ2B block
O=C(CCCN1C(=O)CSc2ncccc21)N1CCN(Cc2ccccc2)CC1	n	n	n	n	35µM	n
O=C(NNC(=O)c1ccc(Br)cc1)c1ccncc1	n	n[2.29 µM]	n	n	n[0.501 µM]	n
COc1ccc(CCNc2oc(COc3ccccc3F)nc2C#N)cc1	n	n	n	n	35µM	u
COc1ccc(/C=C(\C#N)C(=O)NCCc2ccccc2)cc1OCc1ccccc1	n	n	n	n	1µM	n
CC12CCC(C(=O)NCc3ccccn3)(OC1=O)C2(C)C (stereo not drawn)	n	x	u	n	u	79µM
O=C(NCCO)c1ccc(Cl)c(Cl)c1	n	x	n	n	n[12.7 µM]	n
O=[S+]([O-])(c1c(F)cccc1F)N1CCN([S+](=O)([O-])c2cccc3nonc23)CC1	x	x	n	x	x	x
COc1ccc(C(NC(=O)/C=C/c2ccco2)c2ccc(OC)cc2)cc1	25.1µM	n	u	u	8.91µM	50.1µM
COC(=O)c1ccc(NC(=O)CCS(=O)(=O)c2ccc3c(c2)NC(=O)C(C)S3)cc1 (stereo not drawn)	n	x	u	n	n	n
COC(=O)c1ccc(NC(=S)NC2CC2)cc1	n	n	n	n	n	n
COc1ccc(/C=N/Nc2nc(C)cc(=O)[nH]2)cc1OC	n	n	25.1µM	n	u	n
OC(c1ccccc1)(c1ccccc1)c1nccc2ccccc12	x	x	n	n	x	x
CSc1nnc(C)c(/C=C/NOCc2cccc(F)c2)n1	n	n	n	n	22µM	u
OCCc1c[nH]c2ccc(OCc3ccccc3)cc12	n	n	n	n	n	n
COc1ccc(OC)c(CCNC(=O)CCCn2c(=O)c3cccn3c3ccc(F)cc32)c1	x	x	n	n	n	n
O=C(O)/C=C\C(=O)NC1CCCCC1	n	n	n	n	u	n
COc1cccc(CNC(=O)CSc2n[nH]c(-c3ccccc3Cl)n2)c1OC	x	x	n	n	n	n
O=c1c(-c2cccs2)nc2cncnc2n1Cc1ccccc1	n	x	x	x	n[0.501 µM]	x
CCOC(=O)C1CSc2[nH]c(=O)sc2C1c1ccccc1 (stereo not drawn)	40µM	x	n	n	45µM	n
Cc1c(N/N=C(\C#N)C(=O)c2ccccc2)c(=O)n(-c2ccccc2)n1C	n	u	56µM	n	u	32µM
COc1ccc(N2C(=O)C(Cl)=C(Nc3ccccc3OC)C2=O)cc1	n	n	u	n	45µM	u
COC(=O)c1ccncc1N	n	n[11.4 µM]	n	n	n	n
CC(C)Cn1c(C23CC4CC(CC(C4)C2)C3)n[nH]c1=S	u	n	56µM	n	3.2µM	u
CCOC(=O)c1c(NC(=S)N2CCOCC2)sc2c1CCN(C(=O)OCC)C2	50µM	n	u	n	n	n
Cc1cc(C(=O)O)c(C)n1-c1ccccc1	n	x	n	n	n	n
Fc1ccc(-c2csc(-c3ccccn3)n2)cc1F	n	x	n	n	u	n
CSc1ccc2c(c1)N(CC[C@H]1CCCCN1C)c1ccccc1S2	n	x	x	x	11.2µM	x
COc1ccc(-c2[nH]ncc2CN2CCC(O)(c3ccc(Cl)cc3)CC2)cc1	n	n	n	n	x	n
CN(C)CC(CCC(CN(C)C)C(=O)c1ccccc1)C(=O)c1ccccc1 (stereo not drawn)	n	n	n	n	45µM	n
